Bioassay records: PubChem BioAssay, several laboratories
AddAB inh: less growth of phage-infected E. coli with AddAB; E. coli expressing H. pylori AddAB, absorbance growth; inhibition, % at 11.9 µM; 330,000 compounds, 0.29% hits; in the data active = inhibition above about 12%;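 note: 0% = vehicle wells of infected cells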
Tat transport: E. coli Tat transport inhibition. E. coli MC4100 TorA-mCherry Tat export, fluorescence. inhibition, % at 10 µM. 340,000 compounds, 0.036% hits. AID 488895;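 active = mean replicate inhibition at least 50% and at least half of replicates individually reaching 50%; inconclusive = only one of the two criteria met; inactive = neither criterion met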;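 note: exported cargo escapes ClpAP degradation while cytoplasmic cargo is degraded and loses fluorescence; 0% = median of neutral control wells and 100% = median of NaSCN control wells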
E coli growth-1: inhibitors of Escherichia coli growth. OD600, 23 h; hits give low values. OD600 absorbance (test concentration not listed). 330,000 compounds, 0.21% hits. AID 1053175;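 active = OD600 absorbance below the run mean of sample wells minus 3.6 SD, in any replicate, cut at about 0.56 in these data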
E coli growth-2: bacterial growth inhibition, counter-screen for AddAB inhibitors | E. coli V3065 growth, OD600 absorbance, 18 h | inhibition, % at 11.9 µM | 330,000 compounds, 0.27% hits | AID 449728;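 active = inhibition above the campaign's mean inhibition across all tested compounds plus 3 SD, cut at about 9.9% in these data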;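 note: uninfected addAB+ strain grown without phage in ampicillin broth; 0% = DMSO wells and 100% = ciprofloxacin 0.95 µg/ml wells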
phage Ecoli inh: E. coli growth loss with phage present; growth absorbance; inhibition, % at 11.9 µM; 360,000 compounds, 0.26% hits; AID 651602; in the data active = inhibition above about 11%
Calb FLC: C. albicans growth modulation with fluconazole; C. albicans CaCi-2 (fluconazole-resistant clinical isolate) + fluconazole, Alamar Blue growth, 48 h; growth inhibition, % (concentration not given with the values); 300,000 compounds, 0.57% hits;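 active = growth inhibition above about 58% in most replicates, limit read from the data, passing the limit was not always enough; inconclusive = exactly half the replicates above a set limit; inactive = most replicates below a set limit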;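 note: all wells also contain fluconazole at 8 µg/ml as a sub-toxic cotreatment; 0% = median of DMSO wells and 100% = median of geldanamycin control wells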
Numbers without * were called inactive; ? = inconclusive; . = no result shown. Sampled rows, rich in hits. Any-hit rate of the full collection: about 0.9%.

SMILES | AddAB inh | Tat transport | E coli growth-1 | E coli growth-2 | phage Ecoli inh | Calb FLC
C=CC[C@@H]1C=C(C)C[C@H](C)C[C@H](OC)[C@H]2O[C@@](O)(C(=O)C(=O)N3CCCC[C@H]3C(=O)O[C@H](/C(C)=C/[C@@H]3CC[C@@H](O)[C@H](OC)C3)[C@H](C)[C@@H](O)CC1=O)[C@H](C)C[C@@H]2OC | 0 | . | . | -2 | . | 117*
Cc1nn(C)c(C)c1/C=C/C(=O)O | 1 | -2 | 0.65 | 2 | 2 | 5
CCCCCCOC(=O)C[N+](C)(C)CCOC1CC2CCC1(C)C2(C)C (stereo not drawn) | 1 | 0 | 0.68 | 4 | 1 | 103*
O=C(O)c1cnc(-c2ccccc2)nc1Sc1ccc(Cl)cc1Cl | 3 | 12 | 0.65 | 1 | 3 | 106*
O=C(NN=Cc1cccs1)c1n[nH]c2c1CCCC2 | . | . | 0.68 | . | . | .
Cc1cc(C)c(NS(=O)(=O)c2cccc3cccnc23)c(C)c1 | -2 | 17 | 0.71 | -1 | 5 | 73*
Cc1oc2c(C)c(O)ccc2c(=O)c1-c1cnn(-c2ccccc2)c1 | -2 | -3 | 0.66 | -2 | 2 | -8
Cc1ccc(-n2c(Cc3ccccc3)n[nH]c2=S)c(C)c1 | 3 | 0 | 0.66 | -1 | 2 | 72*
O=C(O)c1cn(C2CCCCC2)c2ccccc2c1=O | 0 | 2 | 0.65 | 1 | 1 | 8
O=C1CCCCCN1Cc1nnc(SCc2nc3ccccc3s2)n1-c1ccccn1 | 0 | 3 | 0.74 | -2 | 0 | 1
CC(C)c1noc2ncc(C(=O)c3cc(Cl)cc(Cl)c3O)cc12 | 1 | 1 | 0.75 | 2 | 1 | 99*
COc1ccc(NC(=O)NNC(=O)c2cc3ccccc3cc2O)cc1 | 12 | -6 | 0.68 | 10* | 9 | 86*
CC(C)Cc1nnc(NC(=O)CCN2C(=O)c3ccccc3C2=O)s1 | 68* | -5 | 0.72 | 27* | 1 | -5
COc1ccc(-n2c(Cc3cccn3C)nnc2SCC(=O)Nc2ccc(C(C)=O)cc2)cc1 | 0 | 56* | 0.73 | -1 | 0 | -6
CCC(C)C(NC(=O)OC(C)(C)C)c1cn(C(Cc2cc3ccccc3[nH]2)C(=O)N2CCN(C(=O)OC(C)(C)C)CC2)nn1 (stereo not drawn) | . | . | 0.7 | . | . | .
COc1cc(NC(=S)N2CCN(S(=O)(=O)c3ccc(F)cc3)CC2)cc(OC)c1 | . | -7 | 0.68 | . | -2 | -26
Cc1ccc(-n2c(SCC(=O)N3CCCc4ccccc43)nnc2-c2cccnc2)c(C)c1 | 0 | -1 | 0.73 | -1 | 2 | 3
C/C(C=NN1CCN(c2ccc(C)cc2)CC1)=C\c1ccccc1 | . | . | 0.72 | . | . | .
Cc1ncc(CO)c(/C=N/NC(=S)Nc2cccc(Cl)c2)c1O | 1 | 7 | . | 1 | . | -24
C=CCOc1cccc(C(=O)N2CCCC(CCC(=O)NCc3ccccc3F)C2)c1 (stereo not drawn) | 2 | 50* | 0.67 | -2 | 2 | 3
O=C(COc1ccc(C=NNC(=O)c2ccccc2)cc1)Nc1ccc([N+](=O)[O-])cc1 | . | . | 0.67 | . | . | .
CCOC(=O)N1CCC(N2C(=O)c3ccccc3C2Nc2cc(C(=O)OC)cc(C(=O)OC)c2)CC1 (stereo not drawn) | 3 | 4 | 0.77 | 1 | 100* | -6
O=C(Nc1nc2ccc(S(=O)(=O)N3CCCCC3)cc2s1)c1ccncc1 | 2 | -7 | 0.71 | -1 | 3 | 103*
Cc1c(Cl)cccc1NC(=S)NCc1ccc(F)cc1 | 4 | -1 | 0.68 | 1 | 5 | -12
Cc1cc(N/N=C/c2c(O)ccc3ccccc23)nc(-c2ccccc2O)n1 | 2 | -1 | . | 0 | 3 | 82*
SMILES | AddAB inh | Tat transport | E coli growth-1 | E coli growth-2 | phage Ecoli inh | Calb FLC
CC(=O)Nc1ccc(NC(=O)C(=O)NN=Cc2cccnc2)cc1 | . | . | 0.61 | . | . | .
O=C(NC(=S)Nn1cnc2c(cnn2-c2ccccc2)c1=O)c1ccc(Cl)cc1 | 3 | 7 | 0.71 | 1 | 4 | 101*
O=C(NN=C1CC(c2ccccc2)Oc2ccccc21)C1CC1 (stereo not drawn) | . | . | 0.66 | . | . | .
O=C1NC(=O)/C(=C\c2ccc(Br)o2)S1 | 1 | -8 | 0.6 | 1 | 0 | 87*
CCN=c1scc(C)n1/N=C/c1ccc(O)c(O)c1O | 4 | 13 | . | 5 | 7 | 88*
O=[N+]([O-])c1ccc(C=NNS(=O)(=O)c2ccc(Cl)cc2)o1 | . | . | 0.5 | . | . | .
Nc1c2c(nc3sc4c(c13)CCCCC4)CCCCC2 | 2 | 2 | 0.7 | 1 | 3 | 95*
OC(c1cc(-c2ccc(Cl)cc2)nc2ccccc12)C1CCCCN1 (stereo not drawn) | 0 | -1 | . | -2 | 0 | 94*
COC(=O)C1CCN(C(=O)CN(C)Cc2ccc(C(C)(C)C)cc2)CC1 | 3 | 7 | 0.67 | 1 | 0 | 80*
COc1cc2c(cc1OC)C(=O)N1C3c4ccccc4OCC3C(c3ccccc3)[C@]1(C)C(=O)N2 (stereo partly drawn) | . | . | 0.72 | . | . | .
COc1cccc(COc2cc3ccccc3nc2C)c1 | 3 | 4 | 0.67 | -1 | 1 | 100*
O=C(Nc1ccc(OC(F)(F)F)cc1)Nc1cccnc1 | 5 | 7 | 0.58 | 4 | 0 | -4
Cc1nc(-n2[nH]c3c(c2=O)CCCC3)[nH]c(=O)c1Cc1ccccc1 | -2 | -13 | 0.66 | -4 | -5 | 89*
CCOC(=O)C1C2COc3ccc(C)cc3C2N2C(=O)CN(Cc3ccccc3)C(=O)[C@@]12C (stereo partly drawn) | . | . | 0.67 | . | . | .
O=C(NNC(=O)C12CC3CC(CC(C3)C1)C2)c1cnccn1 | -8 | 1 | 0.66 | -11 | -3 | 104*
CCCc1cc(=O)[nH]c(SCC(=O)Nc2ccc(Br)cc2Br)n1 | 6 | -17 | 0.7 | 1 | 7 | 60*
CCNC(=S)NN=C(C)c1cccc(OC)c1 | . | . | 0.63 | . | . | .
COc1ccc(C(=O)NNC(=S)NC(=O)c2cccc([N+](=O)[O-])c2)cc1 | -7 | -7 | 0.69 | -6 | -6 | 81*
O=C(NNC(=S)NC(=O)C12CC3CC(CC(C3)C1)C2)c1ccncc1 | -2 | -17 | 0.65 | -1 | 3 | 103*
CN(N=C/C=C/c1ccccc1)C1=NS(=O)(=O)c2ccccc21 | . | . | 0.7 | . | . | .
CCOC(=O)c1c(-c2ccccc2)oc2ccc(OCC(O)CN(C)C)cc12 (stereo not drawn) | -1 | -3 | 0.65 | -4 | 0 | 94*
Clc1ccc(C=NNc2nc(Cl)nc3ccccc23)cc1 | . | . | 0.73 | . | . | .
CCc1nnc(NC(=O)COc2ccc(N(C)S(=O)(=O)c3ccc(C)cc3)cc2)s1 | . | -4 | 0.71 | . | 0 | 35
Cc1ncc(CO)c(/C=N/NC(=S)Nc2ccc(Cl)c(Cl)c2)c1O | 1 | -3 | . | 3 | 5 | 110*
CC(C)S(=O)(=O)c1csc(NC(=O)Nc2ccc(Cl)cc2)c1 | 7 | 1 | 0.47* | 4 | 8 | 15
CSCCOC(=O)COc1ccc(C=NNC(=O)c2c(Cl)cnn2C)cc1 | . | . | 0.64 | . | . | .
CC1CN(C(C)CO)C(=O)c2cc(NC(=O)C3CC3)ccc2OC1CN(C)S(C)(=O)=O (stereo not drawn) | . | . | 0.68 | . | . | .
Nc1nsc2ccccc12 | 5 | 16 | 0.61 | 2 | 3 | 87*
O=C(COC(=O)Cc1c[nH]c2ccccc12)Nc1c(Cl)cccc1C(F)(F)F | 3 | 5 | 0.67 | -3 | 0 | -6
Cc1[nH]nc(-c2ccc(O)c(C)c2O)c1-c1cnn(-c2ccccc2)c1 | 2 | 13 | 0.68 | 1 | 6 | 106*
